Test results: the supplement of paper PMC12350171
Counter-ions that a name gives are not always drawn.

Key:
Settings in all cases: 20 µM
[1] = tested on: Salmonella enterica typhimurium; test: growth AUC normalised to DMSO control (fraction of control); higher = less growth inhibition, active = hit call of the paper
Summary of the method: (§1)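 Three biological replicates were carried out, with OD578 read hourly for 24 h. Before inoculation at a starting OD578 of 0.01, pathogens were passaged anaerobically twice; plates were pre-reduced mGAM containing 20 μM compound and 1% DMSO, sealed with breathable membranes, and the Haemophilus parainfluenzae medium carried added hemin and NAD. Area under each growth curve was calculated by the trapezoidal rule up to the exponential-to-stationary transition and normalised to DMSO controls on the same plate.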

Shigella flexneri = test: as above
Summary of the method: as §1

Vibrio cholerae = test: as above
Summary of the method: as §1

[2] = tested on: Yersinia pseudotuberculosis; test: as above
Summary of the method: as §1

P. vulgatus RND KO = test: growth AUC normalised to DMSO control (median) (fraction of control); higher = less growth inhibition, active = hit call of the paper
Summary of the method: (§2)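 For normalised area under the curve, growth curves were truncated at entry into stationary phase, integrated by the trapezoidal rule and divided against vehicle wells on the same plate. The curves came from strains passaged twice overnight without oxygen and then grown in mGAM in 96-well plates at a starting OD578 of 0.01. Each well held an approved-drug library compound at 20 μM with 1% DMSO, and OD578 was read hourly for 24 h in an anaerobic incubator. Values are medians of three biological replicates.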

[3] = tested on: S. enterica typhimurium WT; test: as above
Summary of the method: as §2

[4] = tested on: S. enterica typhimurium tolC KO; test: as above
Summary of the method: as §2

P. vulgatus WT = test: as above
Summary of the method: as §2

Measured: growth AUC normalised to DMSO control
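For growth AUC normalised to DMSO control (median) in this document: active when median AUC fell below 0.1.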

Nc1nc2ccc(OC(F)(F)F)cc2s1 [Riluzole hydrochloride]
inactive: [1] 1.01 | Shigella flexneri 0.993 | Vibrio cholerae 0.937 | [2] 0.984 | P. vulgatus RND KO 0.999 | [3] 0.979 | [4] 0.976

O=c1[nH]c(=O)n([C@H]2C[C@H](O)[C@@H](CO)O2)cc1C(F)(F)F [Trifluridine]
inactive: Shigella flexneri 1.01 | Vibrio cholerae 1.05 | [2] 0.997 | P. vulgatus RND KO 0.13 | P. vulgatus WT 0.123 | [3] 0.964 | [4] 0.958

CCC1(c2ccccc2)C(=O)NCNC1=O [Primidone]
inactive: Shigella flexneri 0.971 | Vibrio cholerae 0.976 | [2] 0.951 | P. vulgatus RND KO 1 | P. vulgatus WT 1 | [3] 1 | [4] 0.997

CC(C)NC[C@@H](O)COc1cccc2ccccc12 [(R) Propranolol hydrochloride]
inactive: Shigella flexneri 1.02 | Vibrio cholerae 1.02 | [2] 0.999 | P. vulgatus RND KO 0.978 | P. vulgatus WT 0.988 | [3] 0.984 | [4] 0.983

CCCCCN(CCCCC)C(=O)C(CCC(=O)O)NC(=O)c1ccc(Cl)c(Cl)c1 (configuration not stated) [Lorglumide sodium salt]
inactive: [1] 1 | Shigella flexneri 0.965 | Vibrio cholerae 0.986 | [2] 1.01 | P. vulgatus RND KO 0.947 | P. vulgatus WT 0.959 | [3] 1 | [4] 0.991

CC1(C)S[C@@H]2[C@H](NC(=O)[C@H](N)c3ccccc3)C(=O)N2[C@H]1C(=O)O [Ampicillin trihydrate]
active: [1] 0.00858 | Shigella flexneri 0.0549 | Vibrio cholerae 0.254 | [2] 0.0564 | P. vulgatus WT 0.0887 | [3] 0.0624 | [4] 0.0201

CCN(CC)C(=S)SSC(=S)N(CC)CC [Disulfiram]
inactive: Shigella flexneri 0.968 | Vibrio cholerae 0.989 | [2] 0.97 | P. vulgatus RND KO 0.896 | P. vulgatus WT 1.07 | [3] 0.995 | [4] 1

C[C@]1(Cn2ccnn2)[C@H](C(=O)O)N2C(=O)C[C@H]2S1(=O)=O [Tazobactam]
inactive: [1] 0.986 | Shigella flexneri 0.976 | Vibrio cholerae 0.972 | [2] 0.99 | P. vulgatus WT 0.57 | [3] 0.99 | [4] 1

Cc1onc(-c2ccccc2)c1C(=O)N[C@@H]1C(=O)N2[C@@H]1SC(C)(C)[C@@H]2C(=O)O [Oxacillin sodium]
active: [2] 0.908 | [4] 0.0924
inactive: [1] 0.975 | Shigella flexneri 1.03 | Vibrio cholerae 0.961 | P. vulgatus WT 0.151 | [3] 0.994

CCC(=O)OCC(=O)[C@@]1(OC(=O)CC)[C@@H](C)C[C@H]2[C@@H]3CCC4=CC(=O)C=C[C@]4(C)[C@@]3(Cl)[C@@H](O)C[C@@]21C [Beclomethasone dipropionate]
inactive: [1] 0.99 | Shigella flexneri 0.956 | Vibrio cholerae 0.965 | [2] 1.01 | P. vulgatus WT 0.972 | [3] 1.01 | [4] 0.975

CC(C)OC(=O)C(C)(C)Oc1ccc(C(=O)c2ccc(Cl)cc2)cc1 [Fenofibrate]
inactive: Shigella flexneri 0.971 | Vibrio cholerae 1 | [2] 0.992 | P. vulgatus RND KO 0.996 | P. vulgatus WT 1.01 | [3] 1 | [4] 0.94

CCOC(=O)O[C@]1(C(=O)COC(=O)CC)CC[C@H]2[C@@H]3CCC4=CC(=O)C=C[C@]4(C)[C@H]3[C@@H](O)C[C@@]21C [Prednicarbate]
inactive: [1] 1.01 | Shigella flexneri 1.03 | [2] 1 | P. vulgatus RND KO 1 | P. vulgatus WT 1.04 | [3] 0.992 | [4] 0.967

CN1CCN(c2c(F)cc3c(=O)c(C(=O)O)cn(CCF)c3c2F)CC1 [Fleroxacin]
inactive: P. vulgatus RND KO 0.727 | P. vulgatus WT 0.585
active: Shigella flexneri 0.0225 | Vibrio cholerae 0.0321 | [2] 0.0196 | [3] 0.00801 | [4] 0.00549

N=C(N)NC(=O)c1nc(Cl)c(N)nc1N [Amiloride hydrochloride dihydrate]
inactive: [1] 1.01 | Shigella flexneri 1.01 | Vibrio cholerae 1.04 | [2] 1.02 | P. vulgatus RND KO 1.03 | P. vulgatus WT 1.04 | [3] 0.982 | [4] 0.996

N[C@@H](Cc1ccc(O)c(O)c1)C(=O)O [Levodopa]
inactive: Shigella flexneri 1 | Vibrio cholerae 0.991 | [2] 0.99 | P. vulgatus RND KO 1.01 | P. vulgatus WT 0.996 | [3] 0.973 | [4] 0.996
